Usually residual activity stands for the signal under treatment as a percentage of the control signal.

Each structure is given as a SMILES string.

For the first assay, the target named is Death-associated protein kinase 2 (Homo sapiens) (UniProt Q9UIK4). Particulars: at 10 µM.
Death-associated protein kinase 2 (Homo sapiens), sequence (Q9UIK4 whole entry, looked up): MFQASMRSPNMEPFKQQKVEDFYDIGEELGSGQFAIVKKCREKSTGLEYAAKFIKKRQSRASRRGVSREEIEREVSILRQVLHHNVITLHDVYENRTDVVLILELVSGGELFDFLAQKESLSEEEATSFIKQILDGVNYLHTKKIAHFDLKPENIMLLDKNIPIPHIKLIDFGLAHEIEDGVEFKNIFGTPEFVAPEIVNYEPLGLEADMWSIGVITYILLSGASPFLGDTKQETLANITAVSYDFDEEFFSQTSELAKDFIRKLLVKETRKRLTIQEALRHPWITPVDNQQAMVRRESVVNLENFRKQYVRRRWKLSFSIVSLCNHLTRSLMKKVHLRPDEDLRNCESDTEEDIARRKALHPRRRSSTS
`O=c1c2ccccc2[nH]c(=S)n1CCN1CCC(=C(c2ccc(F)cc2)c2ccc(F)cc2)CC1`: the residual activity was determined as 104%.
On the same count and under the same terms, the result for `O=[N+]([O-])c1ccc(-c2nc(-c3ccc(F)cc3)c(-c3ccncc3)[nH]2)cc1` reads 101%; that for `O=C1Nc2cc(Br)ccc2/C1=C1/Nc2ccccc2/C1=N\O`, 26%; that for `O=Nc1c(-c2c(O)[nH]c3ccccc23)[nH]c2ccccc12`, 23%.
The same measure, in the same setting: the result for `CC[n+]1c(/C=C/N(C)c2ccccc2)n(-c2ccccc2)c2ccc(-c3nc4ccccc4s3)cc21` reads 99%; that for `CC(C)n1cnc2/c(=N/c3cccc(Cl)c3)nc(NCCO)[nH]c21`, 98%.
On the same count and under the same terms, under `Oc1n[nH]c2nnc(-c3c(-c4ccccc4)nn4ccccc34)cc12` stands 43%.
Take `CCN(CC)CCCCN1c2ccccc2Oc2ccc(Cl)cc21`: the residual activity was determined as 109%.
On the same count and under the same terms, the result for `Cn1nc2c3c(cccc31)C(=O)c1ccccc1-2` reads 76%; that for `NC(=O)c1ccc2[nH]c(-c3ccc(Oc4ccc(Cl)cc4)cc3)nc2c1`, 102%; that for `COc1cc2ncnc(N3CCN(C(=O)Nc4ccc(Oc5ccccc5)cc4)CC3)c2cc1OC`, 112%.
The same measure, in the same setting: under `CC(=O)O/N=C1\C(=C2\C(=O)Nc3cc(Br)ccc32)Nc2ccccc21` stands 65%; under `Ic1cccc(CSc2nnc(-c3ccncc3)o2)c1`, 100%.
Same read-out and setting: under `COc1cc2ncnc(Nc3ccc(Oc4ccccc4)cc3)c2cc1OC` stands 118%; under `Cc1nc2cc3nc(-c4cccs4)cnc3cc2n1C`, 108%; under `O=C1NC(=O)/C(=C/c2ccc3c(c2)OC(F)(F)O3)S1`, 96%.
Take `COc1ccc(C(=O)Nc2sc3c(c2C(N)=O)CCCC3)cc1OC`: the residual activity was determined as 105%.
On the same count and under the same terms, under `C[C@@H](N)[C@H]1CC[C@H](C(=O)Nc2ccncc2)CC1` stands 85%; under `N#C/C(=C(\N)Sc1ccc(N)cc1)c1ccccc1C(F)(F)F`, 103%; under `CC(C)n1cnc2c(NCc3ccccc3)nc(NCCCO)nc21`, 92%.
Consider `Cn1cc(/C=C2\C(=O)Nc3ccc(S(N)(=O)=O)cc32)c2ccccc21`, for which the residual activity stood at 94%.
For `O=C1NC(=O)c2cc(Nc3ccc(F)cc3)c(Nc3ccc(F)cc3)cc21`, the residual activity turned out to be 84%.
Still for that read-out and setting: the result for `Cc1ccc(S(=O)(=O)/C=C/C#N)cc1` reads 105%.
On the same count and under the same terms, the result for `CNc1cc2c(Nc3cccc(Br)c3)ncnc2cn1` reads 69%; that for `Oc1ccc(-c2nc(-c3ccc(F)cc3)c(-c3ccncc3)[nH]2)cc1`, 97%; that for `CN(C)c1ccc(/C=C2\C(=O)Nc3ccccc32)cc1`, 88%.
For the molecule `O=c1cc(-c2cccc3c2Sc2ccccc2S3)oc(N2CCOCC2)c1`, the residual activity came to 89%.
Same read-out and setting: the result for `Cc1ccc(NC2=CC(=O)c3sc(C)nc3C2=O)cc1` reads 94%; that for `COc1ccc(OC)c2c(=S)c3ccccc3[nH]c12`, 95%.
Still for that read-out and setting: the result for `Nc1cccc(-c2cc3c(Oc4cccc(O)c4)ncnc3[nH]2)c1` reads 91%; that for `COc1ccc(CNc2nc(N(CCO)CCO)nc3c2ncn3C(C)C)cc1`, 104%; that for `Cn1cnc2cc3c(Nc4cccc(Br)c4)ncnc3cc21`, 113%.
On the same count and under the same terms, the result for `O=C1c2ccccc2-[n+]2ccc3c([nH]c4ccccc43)c21` reads 96%; that for `O=C(O)c1ccc2c3c1cccc3c(=O)n1c3ccccc3nc21`, 1%; that for `COc1ccc(S(=O)(=O)N(CCO)c2ccccc2CN(C)C/C=C/c2ccc(Cl)cc2)cc1`, 87%.

Another assay concerns the target T1, Serine/threonine-protein kinase DCLK2 (Homo sapiens) (UniProt Q8N568).
T1 sequence (whole entry): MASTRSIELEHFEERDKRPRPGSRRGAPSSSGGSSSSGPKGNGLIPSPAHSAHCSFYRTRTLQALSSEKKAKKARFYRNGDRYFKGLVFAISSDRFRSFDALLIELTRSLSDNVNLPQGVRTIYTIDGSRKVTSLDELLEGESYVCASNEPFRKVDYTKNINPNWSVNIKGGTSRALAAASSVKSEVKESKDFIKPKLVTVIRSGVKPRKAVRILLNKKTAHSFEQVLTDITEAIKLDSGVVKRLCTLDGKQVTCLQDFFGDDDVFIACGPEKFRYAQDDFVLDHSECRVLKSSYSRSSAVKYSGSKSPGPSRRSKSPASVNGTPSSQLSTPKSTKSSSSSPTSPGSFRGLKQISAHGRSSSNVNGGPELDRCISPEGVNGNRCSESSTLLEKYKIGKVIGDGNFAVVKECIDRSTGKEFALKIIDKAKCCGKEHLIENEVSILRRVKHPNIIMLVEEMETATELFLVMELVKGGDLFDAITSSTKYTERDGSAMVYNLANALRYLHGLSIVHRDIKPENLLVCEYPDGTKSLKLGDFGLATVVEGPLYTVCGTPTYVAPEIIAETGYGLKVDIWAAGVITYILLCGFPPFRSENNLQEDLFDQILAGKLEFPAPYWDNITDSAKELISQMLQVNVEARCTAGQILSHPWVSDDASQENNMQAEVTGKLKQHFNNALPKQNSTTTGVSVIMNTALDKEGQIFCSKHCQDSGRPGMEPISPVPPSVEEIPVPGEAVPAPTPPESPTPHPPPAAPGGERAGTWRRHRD
Particulars: at 1 µM.
`O=c1c2ccccc2[nH]c(=S)n1CCN1CCC(=C(c2ccc(F)cc2)c2ccc(F)cc2)CC1`: the residual activity was 91%.
Regarding `O=[N+]([O-])c1ccc(-c2nc(-c3ccc(F)cc3)c(-c3ccncc3)[nH]2)cc1`, the residual activity came out at 117%.
Still for that read-out and setting: under `O=C1Nc2cc(Br)ccc2/C1=C1/Nc2ccccc2/C1=N\O` stands 89%; under `O=Nc1c(-c2c(O)[nH]c3ccccc23)[nH]c2ccccc12`, 119%.
The same measure, in the same setting: the result for `CC[n+]1c(/C=C/N(C)c2ccccc2)n(-c2ccccc2)c2ccc(-c3nc4ccccc4s3)cc21` reads 110%; that for `CC(C)n1cnc2/c(=N/c3cccc(Cl)c3)nc(NCCO)[nH]c21`, 103%.
Still for that read-out and setting: the result for `Oc1n[nH]c2nnc(-c3c(-c4ccccc4)nn4ccccc34)cc12` reads 85%; that for `CCN(CC)CCCCN1c2ccccc2Oc2ccc(Cl)cc21`, 96%; that for `Cn1nc2c3c(cccc31)C(=O)c1ccccc1-2`, 75%.
With `NC(=O)c1ccc2[nH]c(-c3ccc(Oc4ccc(Cl)cc4)cc3)nc2c1`, the residual activity is 111%.
Same read-out and setting: under `COc1cc2ncnc(N3CCN(C(=O)Nc4ccc(Oc5ccccc5)cc4)CC3)c2cc1OC` stands 98%; under `CC(=O)O/N=C1\C(=C2\C(=O)Nc3cc(Br)ccc32)Nc2ccccc21`, 107%; under `Ic1cccc(CSc2nnc(-c3ccncc3)o2)c1`, 100%.
Same read-out and setting: under `COc1cc2ncnc(Nc3ccc(Oc4ccccc4)cc3)c2cc1OC` stands 82%.
Regarding `Cc1nc2cc3nc(-c4cccs4)cnc3cc2n1C`, the residual activity amounted to 115%.
The same measure, in the same setting: under `O=C1NC(=O)/C(=C/c2ccc3c(c2)OC(F)(F)O3)S1` stands 110%.
Same read-out and setting: under `COc1ccc(C(=O)Nc2sc3c(c2C(N)=O)CCCC3)cc1OC` stands 86%; under `C[C@@H](N)[C@H]1CC[C@H](C(=O)Nc2ccncc2)CC1`, 110%.
Take `N#C/C(=C(\N)Sc1ccc(N)cc1)c1ccccc1C(F)(F)F`: the residual activity was determined as 102%.
Same read-out and setting: the result for `CC(C)n1cnc2c(NCc3ccccc3)nc(NCCCO)nc21` reads 100%.
Same read-out and setting: under `Cn1cc(/C=C2\C(=O)Nc3ccc(S(N)(=O)=O)cc32)c2ccccc21` stands 97%.
The same measure, in the same setting: under `O=C1NC(=O)c2cc(Nc3ccc(F)cc3)c(Nc3ccc(F)cc3)cc21` stands 76%; under `Cc1ccc(S(=O)(=O)/C=C/C#N)cc1`, 125%; under `CNc1cc2c(Nc3cccc(Br)c3)ncnc2cn1`, 121%.
Regarding `Oc1ccc(-c2nc(-c3ccc(F)cc3)c(-c3ccncc3)[nH]2)cc1`, the residual activity stood at 113%.
The same measure, in the same setting: under `CN(C)c1ccc(/C=C2\C(=O)Nc3ccccc32)cc1` stands 88%; under `O=c1cc(-c2cccc3c2Sc2ccccc2S3)oc(N2CCOCC2)c1`, 118%; under `Cc1ccc(NC2=CC(=O)c3sc(C)nc3C2=O)cc1`, 118%.
Still for that read-out and setting: the result for `COc1ccc(OC)c2c(=S)c3ccccc3[nH]c12` reads 101%.
The same measure, in the same setting: the result for `Nc1cccc(-c2cc3c(Oc4cccc(O)c4)ncnc3[nH]2)c1` reads 104%.
As to `COc1ccc(CNc2nc(N(CCO)CCO)nc3c2ncn3C(C)C)cc1`, the residual activity worked out at 94%.
Take `Cn1cnc2cc3c(Nc4cccc(Br)c4)ncnc3cc21`: the residual activity worked out at 102%.
With `O=C1c2ccccc2-[n+]2ccc3c([nH]c4ccccc43)c21`, the residual activity came out at 105%.
Turning to `O=C(O)c1ccc2c3c1cccc3c(=O)n1c3ccccc3nc21`, the residual activity was 117%.
Still for that read-out and setting: under `COc1ccc(S(=O)(=O)N(CCO)c2ccccc2CN(C)C/C=C/c2ccc(Cl)cc2)cc1` stands 91%.

The values above are taken from ChEMBL document CHEMBL2218924, “A broad activity screen in support of a chemogenomic map for kinase signalling research and drug discovery” (Biochem J, 2013).
